From PubChem BioAssay (Tox21)
Results filed as inconclusive are left out. Calls of active or inactive are those of the source. Unless noted, calls follow the shape of the full dose curve.

Experiments:
[1] = target: Acetylcholinesterase (Homo sapiens) (UniProt P22303); assay: Acetylcholinesterase (AChE) small molecule antagonists: colormetric cell-based qHTS assay (AID 1347395); conditions: SH-SY5Y cells AChE activity, colorimetric (Ellman); series mostly up to 115 µM; also: nearly all actives have a fitted effect of over 30% in size
How it was run: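 Colorimetric readout: DTNB quantifies thiocholine from acetylthiocholine hydrolysed by endogenous AChE of SH-SY5Y cells (2,000/well, plated overnight). Compound pretreatment 30 min, substrate incubation 90 min, both 37 C.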

[2] = target: Acetylcholinesterase (Homo sapiens) (UniProt P22303); assay: Acetylcholinesterase (AChE) small molecule antagonists: enzyme-based qHTS assay (AID 1347397); conditions: Potency: AChE enzyme activity inhibition; outcome: AChE enzyme activity inhibition; series mostly up to 115 µM; also: nearly all actives have a fitted effect of over 55% in size
How it was run: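 Absorbance-based detection of thiocholine with DTNB served as the read-out. Recombinant human AChE was exposed to compound for 30 min at RT before a 10 min RT incubation with acetylthiocholine.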

[3] = target: Acetylcholinesterase (Homo sapiens) (UniProt P22303); assay: Acetylcholinesterase (AChE) small molecule antagonists: fluorescence cell-based qHTS assay (AID 1347398); conditions: SH-SY5Y cells; Potency: AChE activity; outcome: AChE activity; series mostly up to 115 µM; also: nearly all actives have a fitted effect of over 50% in size
How it was run: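 Fluorimetric cell-based assay: intact SH-SY5Y cells, 30 min compound preincubation at 37 C, acetylthiocholine substrate with thiol probe Thiolite Green, 40 min RT development, fluorescence 490/520 nm.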

[4] = target: Acetylcholinesterase (Homo sapiens) (UniProt P22303); assay: Acetylcholinesterase (AChE) small molecule antagonists: enzyme-based qHTS assay with human liver microsomes (AID 1347399); conditions: Potency: qHTS inhibition; outcome: qHTS inhibition; series mostly up to 115 µM; also: nearly all actives have a fitted effect of over 60% in size
How it was run: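 Recombinant human AChE (50 mU/mL in the enzyme mix) and human liver microsomes (0.25 mg/mL final) were preincubated with compound and NADPH (0.25 mg/mL final) for 30 min at 37 C. Acetylthiocholine/DTNB was then added; thiocholine was read colorimetrically after 10 min at room temperature.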

Aromatase (Homo sapiens) = Aromatase (Homo sapiens) (UniProt P11511); assay: qHTS assay to identify aromatase inhibitors (AID 743083; active = well fitted inhibition curve with a large enough effect in the repeat runs; also: nearly all actives have a fitted effect of over 55% in size; also: potency is read from the fitted curve at half-maximal effect); conditions: MCF-7 aro ERE, testosterone-driven ERE luciferase, 24 h; series mostly up to 70.3 µM
[5] = qHTS assay for small molecule agonists of the p53 signaling pathway (AID 651631); conditions: HCT-116 p53RE-bla reporter, beta-lactamase FRET ratio, 16 h; series mostly up to 73.3 µM; also: nearly all actives have a fitted effect of over 15% in size; also: potency is read from the fitted curve at half-maximal effect
How it was run: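 Readout was fluorescence from the LiveBLAzer FRET substrate, applied for 2 h at room temperature after 16 h compound exposure at 37 °C. Cells were the p53RE-bla HCT-116 line, with beta-lactamase driven by p53 response elements.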

[6] = target: Glucocorticoid receptor (Homo sapiens) (UniProt P04150); assay: qHTS assay to identify small molecule antagonists of the glucocorticoid receptor (GR) signaling pathway (AID 720692; active = well fitted inhibition curve with a large enough effect in the signal ratio in the repeat runs, not every such curve was filed as active; the % refers to the signal ratio); conditions: GR-bla HeLa, beta-lactamase FRET ratio, dexamethasone-stimulated, 18 h; series mostly up to 58.5 µM
How it was run: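 Dexamethasone (5 nM final) stimulated a stably integrated GRE-beta-lactamase reporter in HeLa cells during 18 h co-incubation with compounds; signal was quantified as fluorescence intensity of B/G FRET substrate after 2 h.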
% is scaled to controls: 0 for no effect and ±100 for the full control effect.

Sequence of Acetylcholinesterase (Homo sapiens) (P22303 whole entry, looked up): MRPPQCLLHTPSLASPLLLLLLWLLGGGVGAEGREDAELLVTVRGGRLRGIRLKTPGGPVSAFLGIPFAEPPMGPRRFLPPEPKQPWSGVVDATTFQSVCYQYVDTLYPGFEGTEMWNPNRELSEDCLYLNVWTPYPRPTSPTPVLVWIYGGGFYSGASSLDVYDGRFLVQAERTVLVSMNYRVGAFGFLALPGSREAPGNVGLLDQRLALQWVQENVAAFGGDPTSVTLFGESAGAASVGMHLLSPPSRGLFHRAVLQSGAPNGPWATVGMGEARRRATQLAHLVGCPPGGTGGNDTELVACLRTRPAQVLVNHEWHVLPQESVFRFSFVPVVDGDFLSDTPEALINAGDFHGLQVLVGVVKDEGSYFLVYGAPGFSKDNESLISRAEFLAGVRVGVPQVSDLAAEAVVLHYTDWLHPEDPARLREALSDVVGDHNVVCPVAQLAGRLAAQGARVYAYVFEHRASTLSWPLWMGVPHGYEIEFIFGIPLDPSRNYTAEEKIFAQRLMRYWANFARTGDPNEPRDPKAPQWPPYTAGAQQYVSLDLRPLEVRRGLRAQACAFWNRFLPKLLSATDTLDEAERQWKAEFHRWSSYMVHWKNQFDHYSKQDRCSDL
Sequence of Aromatase (Homo sapiens) (P11511 whole entry, looked up): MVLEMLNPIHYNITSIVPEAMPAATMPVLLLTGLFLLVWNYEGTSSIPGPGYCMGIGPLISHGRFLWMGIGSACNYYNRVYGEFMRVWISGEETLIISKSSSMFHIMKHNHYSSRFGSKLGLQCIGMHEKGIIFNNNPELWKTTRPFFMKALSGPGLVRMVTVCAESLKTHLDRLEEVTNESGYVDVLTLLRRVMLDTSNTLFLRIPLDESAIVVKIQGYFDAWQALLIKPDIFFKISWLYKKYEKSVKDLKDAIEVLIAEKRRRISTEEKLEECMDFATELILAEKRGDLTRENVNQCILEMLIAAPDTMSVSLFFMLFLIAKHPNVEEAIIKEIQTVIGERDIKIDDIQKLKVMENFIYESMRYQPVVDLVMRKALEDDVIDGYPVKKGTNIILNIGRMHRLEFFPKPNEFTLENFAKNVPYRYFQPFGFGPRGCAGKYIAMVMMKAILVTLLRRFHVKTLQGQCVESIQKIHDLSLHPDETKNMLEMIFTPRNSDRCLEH
Sequence of Glucocorticoid receptor (Homo sapiens) (P04150 whole entry, looked up): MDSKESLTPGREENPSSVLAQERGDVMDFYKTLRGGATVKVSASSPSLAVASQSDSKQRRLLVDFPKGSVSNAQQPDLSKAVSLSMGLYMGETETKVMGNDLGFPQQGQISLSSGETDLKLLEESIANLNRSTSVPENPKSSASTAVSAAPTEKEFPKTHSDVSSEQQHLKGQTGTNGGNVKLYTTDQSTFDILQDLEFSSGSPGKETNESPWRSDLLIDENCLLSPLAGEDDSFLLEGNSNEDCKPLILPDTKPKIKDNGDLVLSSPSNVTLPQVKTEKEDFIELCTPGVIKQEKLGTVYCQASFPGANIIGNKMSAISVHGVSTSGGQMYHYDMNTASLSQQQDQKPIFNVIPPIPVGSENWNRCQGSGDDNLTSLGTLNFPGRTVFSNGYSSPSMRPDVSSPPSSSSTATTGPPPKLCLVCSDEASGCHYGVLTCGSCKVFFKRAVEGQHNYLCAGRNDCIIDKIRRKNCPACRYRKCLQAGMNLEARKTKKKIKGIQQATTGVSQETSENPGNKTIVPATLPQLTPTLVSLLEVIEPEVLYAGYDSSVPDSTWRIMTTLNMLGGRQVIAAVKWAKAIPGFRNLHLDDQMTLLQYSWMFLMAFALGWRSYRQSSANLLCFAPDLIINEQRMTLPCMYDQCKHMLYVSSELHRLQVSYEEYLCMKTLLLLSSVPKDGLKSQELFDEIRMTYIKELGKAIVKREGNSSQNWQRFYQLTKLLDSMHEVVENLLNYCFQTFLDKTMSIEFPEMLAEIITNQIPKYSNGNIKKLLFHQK

CCCCCCOC(=O)CCC
inactive: Potency [1] | Potency [2] | Potency [3] | Potency [4]

COC(=O)c1cc(C(=O)OC)cc(S(=O)(=O)O)c1
inactive: Potency [1] | Potency [2] | Potency [3] | Potency [4]

CC1=CP(=O)(c2ccccc2)CC1 (stereo not given)
inactive: Potency [1] | Potency [2] | Potency [3] | Potency [4]

CC(=O)OC(C)(C)Cc1ccccc1
inactive: Potency [1] | Potency [2] | Potency [3] | Potency [4]

CC(C)COC(=O)C(C)C
inactive: Potency [1] | Potency [2] | Potency [3] | Potency [4]

C=CC1CO1 (stereo not given)
inactive: Potency [1] | Potency [2] | Potency [3] | Potency [4]

CC(=O)Nc1cccc(N)c1
inactive: Potency [1] | Potency [2] | Potency [3] | Potency [4]

[Ca+2]
inactive: Potency [1] | Potency [2] | Potency [3] | Potency [4]

CC(C)(C)c1ccc(OC(=O)c2ccccc2O)cc1
inactive: Potency [1] | Potency [2] | Potency [3] | Potency [4]

O=C(O)c1ccc(CO)o1
inactive: Potency [1] | Potency [2] | Potency [3] | Potency [4]

O=C(O)CCN(C1(C(=O)NO)CCCC1)S(=O)(=O)c1ccc(Oc2ccc(F)cc2)cc1
inactive: Potency [1] | Potency [2] | Potency [3] | Potency [4]

CN(C)c1ccc(C=O)cc1
inactive: Potency [1] | Potency [2] | Potency [3] | Potency [4]

CC1=C(O)C(=O)C(C)O1 (stereo not given)
inactive: Potency [1] | Potency [2] | Potency [3] | Potency [4]

[O]=[Mo](=[O])=[O]
inactive: activity, negative = inhibition [1] 2.74% [at 23.6 µM] | activity change, negative = inhibition [2] 0.153% [at 23.6 µM] | activity change, negative = inhibition [3] 0.826% [at 23.8 µM] | activity change, negative = inhibition [4] 0.081% [at 23.6 µM]

Nc1ccc(F)c([N+](=O)[O-])c1
inactive: Potency [1] | Potency [2] | Potency [3] | Potency [4]

C/C=C(\C)C#N
inactive: Potency [1] | Potency [2] | Potency [3] | Potency [4]

Nc1ncnc2c1ncn2[C@H]1CC[C@@H](CO)O1
inactive: Potency [1] | Potency [2] | Potency [3] | Potency [4]

CCCCCc1ccc(Cl)cc1
inactive: Potency [1] | Potency [2] | Potency [3] | Potency [4]

CC(=O)[C@H]1[C@H](C#N)C[C@H]2[C@@H]3CC=C4C[C@@H](O)CC[C@]4(C)[C@H]3CC[C@@]21C
inactive: Potency [1] | Potency [2] | Potency [3] | Potency [4]

[O-][n+]1cccc(CO)c1
inactive: Potency [1] | Potency [2] | Potency [3] | Potency [4]

CC(C)CCCCOC(=O)c1ccccc1C(=O)OCCCCC(C)C
inactive: Potency [1] | Potency [2] | Potency [3] | Potency [4]

COC(/C=C(\C)CCC=C(C)C)OC
inactive: Potency [1] | Potency [2] | Potency [3] | Potency [4]

CNCCO
inactive: Potency [1] | Potency [2] | Potency [3] | Potency [4]

O=C(O)c1cccc(C(=O)O)c1C(=O)O
inactive: Potency [1] | Potency [2] | Potency [3] | Potency [4]

NS(=O)(=O)c1cc2c(cc1Cl)NC(CSCc1ccccc1)=NS2(=O)=O
inactive: Potency [1] | Potency [2] | Potency [3] | Potency [4]

OC1(c2ccc(Cl)cc2)CCNCC1
inactive: Potency [1] | Potency [2] | Potency [3] | Potency [4]

NCCC(O)(P(=O)(O)O)P(=O)(O)O
inactive: Potency [1] | Potency [2] | Potency [3] | Potency [4]

O=C(Oc1ccccc1)c1ccccc1C(=O)Oc1ccccc1
inactive: Potency (Aromatase (Homo sapiens)) | Potency [1] | Potency [2] | Potency [3] | Potency [4]

Cc1ccccc1C
inactive: Potency [5] | Potency [6] | Potency [1] | Potency [2] | Potency [3] | Potency [4]

c1ccc(-c2ccc(-c3ccccc3)cc2)cc1
inactive: Potency (Aromatase (Homo sapiens)) | activity, negative = inhibition [1] -0.11% [at 23.6 µM] | activity change, negative = inhibition [2] 0% [at 23.6 µM] | activity change, negative = inhibition [3] 6.58% [at 23.8 µM] | activity change, negative = inhibition [4] 0.417% [at 23.6 µM]

C1=C\CC/C=C\CC/C=C\CC/1
inactive: Potency [5] | Potency [6] | Potency [1] | Potency [2] | Potency [3] | Potency [4]

Cc1cc(C)c(N)cc1C
inactive: Potency (Aromatase (Homo sapiens)) | Potency [1] | Potency [2] | Potency [3] | Potency [4]

CC1=C(CC(=O)O)c2cc(F)ccc2/C1=C\c1ccc(S(C)(=O)=O)cc1
inactive: Potency [1] | Potency [2] | Potency [3] | Potency [4]

CC(C)(c1cc(Br)c(OCCO)c(Br)c1)c1cc(Br)c(OCCO)c(Br)c1
inactive: Potency [1] | Potency [2] | Potency [3] | Potency [4]
active: Potency [5] 42.3 µM | Potency (Aromatase (Homo sapiens)) 42.3 µM

Cc1ccc(C)c(N)c1
inactive: Potency [5] | Potency [1] | Potency [2] | Potency [3] | Potency [4]

CCCCCCCCCCCC(C)=O
inactive: Potency [1] | Potency [2] | Potency [3] | Potency [4]

CCCCN(CCCC)CC(O)c1cc(Cl)cc2c1-c1ccc(Cl)cc1/C2=C/c1ccc(Cl)cc1 (stereo not given)
inactive: Potency [1] | Potency [2] | Potency [4]

CCCCCCc1ccc(N)cc1
inactive: Potency [1] | Potency [2] | Potency [3] | Potency [4]

O=S(O)(O)=S
inactive: activity, negative = inhibition [1] -0.643% [at 10.5 µM] | activity change, negative = inhibition [2] 0.136% [at 10.5 µM] | activity change, negative = inhibition [3] 2.89% [at 10.5 µM] | activity change, negative = inhibition [4] 0.162% [at 10.5 µM]
